Assay results reported in ChEMBL document CHEMBL4513216, “Probing the Open Global Health Chemical Diversity Library for Multistage-Active Starting Points for Next-Generation Antimalarials” (ACS Infect Dis, 2020).
Screen size: about 65,000 compounds; about 2,100 (3.2%) showed an effect of 50% or more. The median lay at about -52%. This excerpt belongs to a sample that is enriched for strong results.

test system: Plasmodium falciparum; assay: Screen against P. falciparum Asexual Blood Stage (ABS), at 5uM; type: functional, Dd2; conditions: tested at 5 uM

Structure (SMILES) | INHIBITION [%]
O=c1[nH]c(N2CC(O)C2)nc2c1cnn2-c1ccccc1 | -202
CN(CCc1ccccn1)Cc1nccn1Cc1ccccc1 | 57.9
CC(C)(C)OC(=O)NC1CCCN(Cc2cccs2)C1 (centres undefined) | 25.8
COc1ccc(C(O)CN2CC(n3cc(C)cn3)C2)cc1 (centres undefined) | 22
CCS(=O)(=O)N1CCC2(CC1)CN(c1ccsc1)C(=O)CO2 | -0.697
C[C@@H]1CN(C2(C(=O)N3CCNCC3)Cc3ccccc3C2)C[C@H](C)O1 | 63.4
CC(=O)NCc1nn(C)c2c1CN(Cc1ccsc1)C2 | -24.6
O=C(CCn1cccn1)NCCOc1ncc(Cl)cc1Cl | 18.7
O=C(CCc1nc(-c2ccsc2)no1)NCC1CCN(C2CC2)C1 (centres undefined) | 2.06
COc1ccc2c(c1)C(NCCc1ncc(C)s1)CCCO2 (centres undefined) | -31.7
NC(=O)Cn1ccc(O)c(Cc2ccc(Cl)cc2Cl)c1=O | -144
CCc1noc(CN2CCN(CCO)CC2)n1 | -176
CN1CC(c2ccccc2)CC2(CCN(CC(=O)N(C)C)CC2)C1 (centres undefined) | 53.8
COC(=O)[C@@H]1C[C@H](NC(=O)c2cc(=O)[nH]c3ccc(C)cc23)CN1C | 5.12
O=S(=O)(c1cccnc1)N1CCN(Cc2nc(-c3cccs3)cs2)CC1 | -29
CC(C)CNC(=O)c1nc(COc2ccc3c(c2)OCO3)no1 | -58.7
O=C(NCc1cc(Br)cs1)Nc1cn[nH]c1 | -116
CO[C@@H]1CCN(Cc2nccs2)C[C@@H]1Cc1ccccc1 | -9.75
COc1cccc(CCC(=O)N2CCCCC2Cn2cccn2)c1 (centres undefined) | -136
COc1cc(F)c(NCc2nc3ccccc3n2C)cc1OC | -381
COCCN1CCN(CC2CCCCO2)CC1 (centres undefined) | -67.3
Cc1cc(C(=O)N2CCCC(N3CCNC3=O)C2)nn1C(C)(C)C (centres undefined) | -37.9
O=C(CN1CCc2sccc2C1)Nc1ccnc2ccnn12 | -83.1

Structure (SMILES) | INHIBITION [%]
O=C(NC1CCCN(c2ccccc2Cl)C1)c1c[nH]nn1 (centres undefined) | -144
CN(C(=O)COc1ccc(F)cc1)[C@@H]1CC[C@@H](n2ccnc2)[C@@H]1O | -72.8
Cc1ccc(CN2CCCC3(CCN(Cc4ccoc4)CC3)C2)cc1 | 79.8
Cc1ccc(CN(C)C(=O)CNC(C)(C)c2noc(C(C)(C)C)n2)o1 | -62.5
CCOc1ccc(N2CCCN=C2NC(=O)c2ccc(Cl)cc2)cc1 | -71.7
NC(=O)NCCC(=O)NCc1cccnc1N1CCc2ccccc2C1 | -73
CCOCC1CCN(C(=O)Nc2ccc3c(c2)CCCN3C)C1 (centres undefined) | 58.9
Cc1n[nH]c(C2CN(C(=O)c3ccco3)CCO2)n1 (centres undefined) | -132
CCNCCOc1ccc(-c2cc(N)nc3[nH]ccc23)cc1 | 51.3
Cc1ccc(C)c(S(=O)(=O)NC(=O)c2ccc(C)[nH]c2=O)c1 | -134
COCC1CC2(CCN(Cc3ccco3)CC2)CN1C(C)C (centres undefined) | 64.6
CCN1CCO[C@@H]2CN(C(=O)c3ccc4[nH]ccc4c3)CC[C@@H]2C1 | -49.2
Cc1sc2ncnc(N3CCC(N(C)Cc4cnn(C)c4)CC3)c2c1C | 23.5
COCc1nc2ncc3c(=O)n(-c4ccccc4OC)ccc3n2n1 | -152
COc1cc(Cl)cc(CN2CCCC(N3CCOCC3)C2)c1OC (centres undefined) | -126
Cc1ccc(C(=O)N2CC3(CCNCC3)c3cc(Cl)ccc32)cn1 | 37.8
COCCNC(=O)c1ccc2ccc(N(C)CC3CC3)n2c1 | 60.1
Cn1cc(C[C@H]2[C@H](O)CCN2C(=O)c2ccsc2)cn1 | -51.7
CNc1cccc(C2CCCN(C(=O)Cc3ccccc3)C2)n1 (centres undefined) | -62.3
CN(Cc1ccc(F)cc1)C(=O)c1ccoc1CN1CCNC(=O)C1 | -169
CN1CCN(C(CNC(=O)c2ccc(Cl)cc2F)c2cccs2)CC1 (centres undefined) | 53.9
Cc1ccc(C(CNCc2ccncc2)N2CCOCC2)s1 (centres undefined) | -40.9
COc1ccc(C)cc1CN(Cc1nc(C)c(C)o1)C1CCN(C)C1 (centres undefined) | 56.2

Structure (SMILES) | INHIBITION [%]
CC(C)Oc1ccc(CN2CCC(c3n[nH]c4ncccc34)CC2)cc1 | -69.9
Cc1cccc(CN2CCCC3(CCN(C4CCSCC4)C3)C2=O)c1 (centres undefined) | 6.83
Cc1nccn1-c1ccc(N2CCC(N[C@H](C)C(C)C)CC2)cc1 | -49.6
CC(C)C(=O)N1CCC2(CCN2CC2CC2)C1 (centres undefined) | -74.5
Cc1cccc(-c2ccc(C(=O)N3CCSCC3)c(=O)[nH]2)c1 | -14.2
COc1ccc(C[C@H]2CN(c3cc(OC)ncn3)CC[C@@H]2OC)cc1 | -0.505
COCCN(CC1CC1)c1nc(CCN)nc2ccccc12 | 12.1
COCCN1CCCCC12CC(=O)N(c1ccccc1OC)C2 (centres undefined) | -78.3
Cc1nc(CN2CCc3nc(N4CCCC4)nc(NC(C)C)c3C2)cs1 | 57.3
Cc1nc(CN2CCCCC2CCc2ccc(O)cc2)no1 (centres undefined) | -168
CC(C)=CCN1CCN(Cc2cc(C)c(O)c(C)c2)CC1CCO (centres undefined) | -36
Cc1ccc(C(CNCc2cccc3c2OCO3)N2CCOCC2)o1 (centres undefined) | 65.7
CCS(=O)(=O)NC(CCSC)C(=O)Nc1cc(F)ccc1C (centres undefined) | -26.6
CCN(CC)C(=O)C1CCN(c2ccc(Cl)cc2C#N)CC1 | -147
Cc1cnc(CCNc2cccc(CC3CCCNC3)n2)s1 (centres undefined) | 65.5
CC(NCC1(N(C)C)CCOCC1)c1ccc(SC(F)F)cc1 (centres undefined) | 52.35
O=c1[nH]c2nc(N3CCSCC3)ncc2c(=O)n1-c1ccc(F)cc1 | -26.3
CCn1ncc2c1CCCC2NCc1cccc2c1OCO2 (centres undefined) | -116
CNc1nc(N2CCN(C3CCCCC3)C(CCO)C2)nc2c1CCC2 (centres undefined) | -32.3
Cc1cccc(N2CC3(CCN(Cc4nccn4C)C3)CC2=O)c1 (centres undefined) | -54.9
c1cc(N2CCC3(COCc4cnc(NCC5CC5)nc43)C2)ncn1 (centres undefined) | -14.7
COc1ccccc1OCCNCc1c(C)nn(C)c1N(C)C | 60
CC(O)CNCc1ccccc1C(F)(F)F (centres undefined) | -46.2
